Test results taken from PubChem BioAssay AID624262 (National Center for Advancing Translational Sciences (NCATS), 2012).
The list shows a part of the results. Records with an inconclusive call do not appear. Calls of active or inactive are those of the source. The call rests on the fitted dose curve; in most records, active means well fitted curve in the direction sought with a large enough effect; inconclusive means small, poorly fitted or top-dose-only effect, or another doubt; inactive means no such curve, though single readings can be large or run the other way.

experiment: qHTS for Inhibitors of Glutaminase (GLS): Hit Confirmation in HRP Counterscreen; settings: HRP/glutamate oxidase coupled Amplex Red fluorescence counterscreen; series mostly up to 46.1 µM; activity change, negative = inhibition: at the top concentration
From the text: Glutaminase (GLS) catalyzes the hydrolysis of glutamine into glutamate and ammonia. It plays a critical role in glutaminolysis, which is an important energy source for proliferating cells. It was shown that c-Myc, an oncogenic transcription factor known to regulate microRNAs and to stimulate cell proliferation, increases glutamine metabolism by stimulating the expression of GLS via direct suppression of miR23a and miR23b. […] GLS is also thought to play a pathogenic role on HAD using a human HIV-1 infected macrophage system. […] GLS inhibition limits glutamate release and provides neuroprotection against HIV-1 infected macrophages. […] The overall goal of this project is to identify small molecule inhibitors of GLS through quantitative high throughput screening (qHTS) of the MLSMR. A validated potent and selective inhibitor can be used as a tool molecule to further study the pharmacology of its target as well as explore its potential therapeutic application in cancer and inflammatory neurological disorders, such as HIV1-associated dementia (HAD) and multiple sclerosis. […]
3 uL of buffer are dispensed into black 1536-well plates and then 23 nL of compounds are transferred into the wells using a pin tool. […] The plate is quickly centrifuged before an initial read on the ViewLux is obtained. After a 30 min incubation at RT the plate is once again read on the ViewLux.

Compound	activity change, negative = inhibition
COc1cc(OC)c(S(=O)(=O)Nc2ccccc2C(=O)O)cc1S(=O)(=O)Nc1ccccc1C(=O)O	-3.19% (inactive)
CCN1C(=O)c2cccc3c(S(=O)(=O)Nc4ccccc4O)ccc1c23	-2.22% (inactive)
